High-throughput results as filed in PubChem.
This is a sample that favours compounds with a hit; in the whole collection about 4.8% have one here.
hgDAF-12 ag – activates the H. glycines DAF-12 receptor ligand-binding domain | 370,000 tested, 1.8% active | activation, % at 6.8 µM | HEK293 GAL4-hgDAF12 UAS-luciferase reporter, agonist luminescence; normalized to butyrate control | AID 687014;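 active means activation above a cutoff set at the mean of all screened compounds plus 3 SD, cut at about 10% in these data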;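 further: 0% = DMSO wells and 100% = sodium butyrate wells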
hcDAF12 agonist – activators of H. contortus DAF-12 nuclear receptor; 370,000 tested, 1.4% active; AID 652067; HEK293 hcDAF-12 lit1-tk-luc reporter, luminescence; 0% DMSO, 100% Δ7-dafachronic acid; activation, % at 6.8 µM;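 active means activation above the mean of all tested compounds plus 3 SD, cut at about 5.5% in these data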;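 further: 100% = response to 3 µM Δ7-dafachronic acid high control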
ssDAF12 agonist – S. stercoralis DAF-12 activation, primary screen | HEK293 ssDAF-12/GRIP1 lit1-tk-luc reporter, luminescence; % of 3 µM dafachronic acid response | activation, % at 6.8 µM | 370,000 tested, 1% active;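 active means activation above the mean over all tested compounds plus 3 SD, cut at about 0.9% in these data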;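 further: 0% = DMSO-only wells and 100% = 3 µM delta7-dafachronic acid wells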
DAX1 inh-1 – NR0B1 (DAX1) inhibition; P51843; HEK293 Gal4-DAX1 luciferase reporter, luminescence; inhibition, % at 6.75 µM; 340,000 tested, 0.99% active; AID 504766;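 active means inhibition above the mean over all tested compounds plus 3 SD, cut at about 4.2% in these data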;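 further: 0% = DAX1-transfected cells with DMSO and 100% = empty-vector control cells with DMSO; inhibition shows as a rise in luminescence from relieved DAX1 repression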
SMARCA2 act – increases SMARCA2 function in MMTV reporter cells. MG213 cells, MMTV-luciferase reporter, dexamethasone, overnight. activation, % at 9.1 µM. 370,000 tested, 1% active. AID 652017; in the data active means activation above about 7.8%;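 further: 0% = vehicle wells and 100% = reference activator wells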
DAX1 inh-2 – DAX1 (NR0B1) inhibition, primary screen | HEK293T StAR-luciferase reporter, SF-1/DAX-1 repression relief | inhibition, % at 6.8 µM | 370,000 tested, 1.1% active | AID 652010;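 active means inhibition above the mean over all tested compounds plus 3 SD, cut at about 3.6% in these data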;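 further: 0% = DAX-1 cells with DMSO and 100% = cells lacking DAX-1 with DMSO; higher inhibition means more luminescence from relief of DAX-1 repression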
DAX1 conf – NR0B1 (human) inhibition, confirmation. AID 652134. inhibition, % at 6.8 µM. shares compounds with DAX1 inh-2. HEK293T StAR-promoter luciferase reporter, SF-1/DAX-1 repression. 2,400 tested, 87% active;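 active means inhibition above the average of every tested compound plus 3 SD, cut at about 3.8% in these data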;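 further: 0% = DAX-1 cells with DMSO and 100% = no DAX-1 control cells with DMSO; active compounds raise luminescence by relieving repression of the StAR reporter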
Target sequence (P51843 whole entry, looked up): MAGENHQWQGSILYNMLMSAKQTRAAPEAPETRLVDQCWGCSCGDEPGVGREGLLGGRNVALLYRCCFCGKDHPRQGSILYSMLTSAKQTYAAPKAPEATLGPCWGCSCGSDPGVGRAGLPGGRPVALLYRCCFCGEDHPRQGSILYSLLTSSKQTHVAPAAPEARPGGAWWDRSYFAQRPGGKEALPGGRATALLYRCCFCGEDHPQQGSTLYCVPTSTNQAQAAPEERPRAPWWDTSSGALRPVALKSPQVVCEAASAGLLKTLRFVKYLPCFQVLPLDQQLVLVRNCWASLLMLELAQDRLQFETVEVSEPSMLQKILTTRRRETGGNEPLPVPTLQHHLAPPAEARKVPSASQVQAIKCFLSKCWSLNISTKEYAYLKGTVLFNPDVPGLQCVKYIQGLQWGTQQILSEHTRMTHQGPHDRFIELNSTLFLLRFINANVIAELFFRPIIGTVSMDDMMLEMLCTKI
SF1 AF2mut Luc – nonselective inhibitor or artifact in SF-1 mutant DAX1 counter-screen; shares compounds with DAX1 inh-2; 2,400 tested, 78% active; AID 652136; HEK293 StAR-luciferase, SF-1 AF2 mutant, luminescence; inhibition, % at 6.8 µM;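 active means inhibition above the mean of all tested compounds plus 3 SD, cut at about 3% in these data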;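 further: 0% = DAX-1 transfected cells with DMSO and 100% = cells without DAX-1 with DMSO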
SMARCA2 conf – SMARCA2 activation, confirmation screen | shares compounds with SMARCA2 act | MG213 cells, MMTV-luciferase with dexamethasone, luminescence, overnight; MG213 cells expressing E1A, Rb sequestered; DMSO wells 0%, reference activator 100% | activation, % at 9.1 µM | 3,500 tested, 30% active;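 active means activation above its plate's cutoff, the mean activation of tested wells plus 3 SD, cut at about 7.9% in these data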
GAL4-VP16 Luc – GAL4-VP16 reporter activation counter-screen | 3,500 tested, 41% active | shares compounds with SMARCA2 act | HEK293 GAL4-VP16 pG5luc reporter, luciferase luminescence; scaled: DMSO wells 0%, SAHA wells 100% | activation, % at 9.1 µM;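 active means activation above the solvent-only control well mean plus 3 SD, averaged across control plates, cut at about 5.2% in these data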
LXRb hcDAF ctr – counter-screen for hcDAF-12 agonists: agonists of human LXR-beta; shares compounds with hcDAF12 agonist; HEK293 Gal4-LXR tk-luc reporter, luminescence, 24 h; normalized: DMSO 0%, positive control 100%; activation, % at 6.8 µM; 3,400 tested, under 10 active;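 active means mean percent activation of the reporter above a cutoff set as the average over tested compounds plus their standard deviation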
hcDAF12 ag – confirmation of H. contortus DAF-12 agonists; activation, % at 6.8 µM; 3,400 tested, 61% active; shares compounds with hcDAF12 agonist; HEK293 hcDAF-12 lit1-tk-luc reporter, luminescence; % of Δ7-dafachronic acid response;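 active means mean activation across triplicate tests above the threshold derived from the earlier primary screen, cut at about 5.5% in these data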;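 further: 0% = DMSO only wells and 100% = 3 µM Δ7-dafachronic acid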
hgDAF12 conf – confirmation of H. glycines DAF-12 agonists; 3,300 tested, 80% active; activation, % at 6.8 µM; shares compounds with hgDAF-12 ag; AID 743050; HEK293 GAL4-hgDAF12 luciferase reporter, agonist mode; percent of butyrate response;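 active means mean activation over triplicate wells above the hit cutoff derived from the earlier primary screen, cut at about 11% in these data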;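 further: 0% = DMSO low control and 100% = 2 mM sodium butyrate high control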
LXRb DAF12 ctr – activates human LXR-beta, counter-screen for DAF-12 agonists; shares compounds with hgDAF-12 ag; HEK293 Gal4-LXR luciferase reporter, 24 h; activation, % at 6.8 µM; 3,300 tested, under 10 active; AID 743051;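 active means mean activation of the triplicate above a set limit carried over from the primary screen, none filed active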
Numbers without * were called inactive; . = no result given.

SMILES	hgDAF-12 ag	hcDAF12 agonist	ssDAF12 agonist	DAX1 inh-1	SMARCA2 act	DAX1 inh-2	DAX1 conf	SF1 AF2mut Luc	LXRb hcDAF ctr	hcDAF12 ag	hgDAF12 conf	LXRb DAF12 ctr	others
CCOc1ccc(NC(=O)CN(c2ccc(OC)cc2)S(C)(=O)=O)cc1	5.3	2.1	-1.0	0.2	5.0	1.6	.	.	.	.	.	.
COCC(=O)Nc1c(C(=O)Nc2ccc3c(c2)OCCO3)oc2ccccc12	17.0*	3.5	-0.5	1.0	-1.1	4.6*	8.6*	5.9*	.	.	17.7*	0.9
O=S1(=O)c2cc(Cl)ccc2N2CC[C@H](C2)N1Cc1ccc(Cl)c(Cl)c1	-0.8	-0.9	-0.8	.	-3.7	0.5	.	.	.	.	.	.
CC(C)c1ccc(/C=C/C(=O)Nc2nncs2)cc1	18.9*	12.8*	0.7	-0.3	0.9	5.5*	13.8*	4.8*	2.2	6.3*	18.4*	1.4
N#C/C(=N/Nc1ccc([N+](=O)[O-])cc1)C(=N)N1CCCCC1	19.8*	6.4*	1.6*	8.1*	4.4	5.5*	8.2*	3.2*	.	.	21.2*	0.7
Cc1cc(F)ccc1-c1cc(C(=O)Nc2ccccc2)[nH]n1	20.6*	11.9*	1.5*	.	1.2	12.0*	15.2*	5.8*	1.8	13.9*	20.1*	1.2
CN(C(=S)NC(=O)/C=C/c1ccc(F)cc1)C1CCCCC1	-0.7	-3.5	-0.9	0.2	-2.7	-0.5	.	.	.	.	.	.
O=C(Nc1ccc2c(c1)OCCO2)c1ccc2ccccc2n1	20.5*	21.0*	2.7*	3.1	6.6	10.0*	12.7*	8.2*	1.7	15.5*	22.2*	1.3
C[C@H](O)[C@@H]1CN2CCc3c([nH]c4c(-c5ccc6c(c5)OCO6)cccc34)[C@@H]2C[C@@H]1N(C)C(=S)NCCc1ccccc1	1.6	0.4	-0.4	.	-1.6	-0.1	.	.	.	.	.	.
CN(CC(=O)Nc1ccccc1Br)C(=O)c1cc2c(s1)CCCCC2	14.2*	2.0	0.0	4.2*	2.3	6.4*	7.5*	4.9*	.	.	11.3*	0.5
C=CCn1c(SCC(=O)OC(C)C)nnc1-c1ccc(C)cc1	-0.1	-0.5	-1.2	.	-2.2	-0.8	.	.	.	.	.	.
O=C(NN=C1CCCCCC1)c1cccs1	25.4*	8.0*	0.8	2.6	3.2	13.1*	1.4	0.6	0.1	2.1	6.3	0.2
CCCOC(=O)Nc1ccc(N2CCCCC2)cc1	14.9*	4.5	0.8	1.2	6.2	5.3*	16.1*	5.8*	.	.	14.2*	0.9
O=C(Nc1ccc(OC(F)(F)F)cc1)Nc1c(-c2ccc(F)cc2)nc2ncccn12	-4.1	0.1	-1.0	.	-2.5	-0.4	.	.	.	.	.	.
CCC(CO)Nc1ccn2nc(-c3ccccc3)cc2n1 (configuration not stated)	18.2*	2.5	-0.4	.	5.4	9.5*	8.9*	7.2*	.	.	15.9*	0.6
